Measured values from PMC7862700, “An all-to-all approach to the identification of sequence-specific readers for epigenetic DNA modifications on cytosine”.

Assays:
Test in all cases: DAPPL (digital affinity profiling via proximity ligation, sequencing); 10 mM Tris-HCl pH 7.5, 50 mM NaCl, 1 mM DTT, 4% glycerol, room temperature, 30 min; GST-TFs on glutathione beads, 16-mer random dsDNA library, 0.1% formaldehyde crosslink after washing; high values mean tight binding
Conditions in all cases: protein: recombinant; tags: N-terminal GST; dsDNA, one strand shown
ERF = target: T1, ERF (Homo sapiens, UniProt P50548 1-548)
T1 sequence: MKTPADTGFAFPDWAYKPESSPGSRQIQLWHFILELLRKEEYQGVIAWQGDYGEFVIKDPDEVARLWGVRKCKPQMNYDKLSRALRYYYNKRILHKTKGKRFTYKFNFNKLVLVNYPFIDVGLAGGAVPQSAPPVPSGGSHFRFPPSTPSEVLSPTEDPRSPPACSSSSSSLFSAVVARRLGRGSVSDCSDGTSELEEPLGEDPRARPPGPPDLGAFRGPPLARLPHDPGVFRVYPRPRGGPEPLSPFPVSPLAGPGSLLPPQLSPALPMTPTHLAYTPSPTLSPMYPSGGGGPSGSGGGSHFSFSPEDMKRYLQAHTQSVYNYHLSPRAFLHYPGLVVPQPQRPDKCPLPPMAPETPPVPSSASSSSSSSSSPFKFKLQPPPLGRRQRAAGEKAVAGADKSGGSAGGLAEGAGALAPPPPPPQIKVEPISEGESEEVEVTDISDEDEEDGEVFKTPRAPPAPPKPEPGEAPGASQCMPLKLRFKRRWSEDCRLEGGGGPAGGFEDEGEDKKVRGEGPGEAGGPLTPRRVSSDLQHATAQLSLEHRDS
Procedure, shortened: (§1)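 Binding signal is each hexamer's read frequency for a factor divided by its frequency in the tag-only sample. The factors were GST-fused human transcription factors from yeast, captured on glutathione beads, DNA-barcoded and pooled with that sample. Pools were incubated with 200 nmole of a random double-stranded 16-mer DNA library in Tris/NaCl/DTT/glycerol buffer at room temperature for 30 min, then washed, crosslinked with 0.1% formaldehyde, proximity-ligated with BsaI/T4 ligase (1 h, 37 °C), PCR-amplified and sequenced on an Illumina NextSeq500.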

ETV3L = target: T2, ETV3L (Homo sapiens, UniProt Q6ZN32 1-361)
T2 sequence: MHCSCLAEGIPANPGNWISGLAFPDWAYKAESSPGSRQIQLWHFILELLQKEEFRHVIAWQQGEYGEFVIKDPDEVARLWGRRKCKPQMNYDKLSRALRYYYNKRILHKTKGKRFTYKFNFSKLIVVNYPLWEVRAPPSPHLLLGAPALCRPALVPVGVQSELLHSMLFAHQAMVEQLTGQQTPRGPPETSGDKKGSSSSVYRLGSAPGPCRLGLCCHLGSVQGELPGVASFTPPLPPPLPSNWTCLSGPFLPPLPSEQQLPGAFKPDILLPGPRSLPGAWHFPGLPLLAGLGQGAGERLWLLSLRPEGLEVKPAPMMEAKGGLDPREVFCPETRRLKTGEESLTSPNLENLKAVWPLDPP
Procedure, shortened: as §1

ETS2 = target: T3, ETS2 (Homo sapiens, UniProt P15036 1-469)
T3 sequence: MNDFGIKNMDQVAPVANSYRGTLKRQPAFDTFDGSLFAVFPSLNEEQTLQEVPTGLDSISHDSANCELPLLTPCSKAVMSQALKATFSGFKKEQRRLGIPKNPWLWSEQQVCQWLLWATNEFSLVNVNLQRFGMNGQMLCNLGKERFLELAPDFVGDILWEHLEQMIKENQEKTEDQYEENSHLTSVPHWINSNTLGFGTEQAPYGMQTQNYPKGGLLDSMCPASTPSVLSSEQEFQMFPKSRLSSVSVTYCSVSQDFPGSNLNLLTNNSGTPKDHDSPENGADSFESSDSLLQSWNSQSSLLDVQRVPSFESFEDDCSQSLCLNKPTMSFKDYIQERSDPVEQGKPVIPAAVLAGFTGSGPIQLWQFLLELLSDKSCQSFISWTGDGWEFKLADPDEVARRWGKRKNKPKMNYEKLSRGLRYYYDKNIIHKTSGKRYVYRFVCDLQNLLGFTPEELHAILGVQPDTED
Procedure, shortened: as §1

SPDEF = target: T4, SPDEF (Homo sapiens, UniProt O95238 1-335)
T4 sequence: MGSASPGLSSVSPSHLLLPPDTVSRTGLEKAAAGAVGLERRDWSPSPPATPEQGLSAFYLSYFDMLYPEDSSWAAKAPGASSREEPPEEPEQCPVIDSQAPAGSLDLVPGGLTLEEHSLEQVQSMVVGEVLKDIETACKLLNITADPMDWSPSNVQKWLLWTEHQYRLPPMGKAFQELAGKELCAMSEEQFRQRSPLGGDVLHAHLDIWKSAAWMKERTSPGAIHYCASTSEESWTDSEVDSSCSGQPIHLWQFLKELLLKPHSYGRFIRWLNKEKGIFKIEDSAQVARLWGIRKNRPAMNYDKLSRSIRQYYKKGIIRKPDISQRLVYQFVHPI
Procedure, shortened: as §1

ETV7 = target: T5, ETV7 (Homo sapiens, UniProt Q9Y603 1-341)
T5 sequence: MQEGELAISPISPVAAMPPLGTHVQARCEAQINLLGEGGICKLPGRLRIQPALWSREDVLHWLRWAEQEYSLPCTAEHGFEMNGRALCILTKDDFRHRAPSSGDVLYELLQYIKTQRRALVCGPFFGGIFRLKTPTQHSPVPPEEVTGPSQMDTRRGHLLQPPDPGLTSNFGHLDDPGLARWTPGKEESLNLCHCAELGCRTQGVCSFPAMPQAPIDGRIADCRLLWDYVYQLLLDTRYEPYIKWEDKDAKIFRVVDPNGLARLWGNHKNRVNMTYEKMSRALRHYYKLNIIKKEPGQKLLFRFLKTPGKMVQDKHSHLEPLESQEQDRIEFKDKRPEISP
Procedure, shortened: as §1

ELF5 = target: T6, ELF5 (Homo sapiens, UniProt Q9UKW6-2 1-255)
T6 sequence: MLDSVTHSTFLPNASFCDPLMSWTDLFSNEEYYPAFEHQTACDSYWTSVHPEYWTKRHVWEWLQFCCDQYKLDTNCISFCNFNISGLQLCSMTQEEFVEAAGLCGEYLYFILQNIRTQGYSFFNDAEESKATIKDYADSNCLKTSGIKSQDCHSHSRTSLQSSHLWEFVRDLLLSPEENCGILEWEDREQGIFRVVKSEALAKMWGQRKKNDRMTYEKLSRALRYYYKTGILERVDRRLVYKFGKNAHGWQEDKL
Procedure, shortened: as §1

ETV3 = target: T7, ETV3 (Homo sapiens, UniProt P41162-2 1-143)
T7 sequence: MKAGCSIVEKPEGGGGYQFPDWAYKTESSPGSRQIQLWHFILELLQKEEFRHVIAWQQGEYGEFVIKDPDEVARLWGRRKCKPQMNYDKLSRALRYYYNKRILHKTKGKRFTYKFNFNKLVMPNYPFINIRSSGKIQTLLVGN
Procedure, shortened: as §1

ETV6 = ETV6 (Homo sapiens, UniProt P41212 1-452)
Sequence of ETV6 (P41212 whole entry): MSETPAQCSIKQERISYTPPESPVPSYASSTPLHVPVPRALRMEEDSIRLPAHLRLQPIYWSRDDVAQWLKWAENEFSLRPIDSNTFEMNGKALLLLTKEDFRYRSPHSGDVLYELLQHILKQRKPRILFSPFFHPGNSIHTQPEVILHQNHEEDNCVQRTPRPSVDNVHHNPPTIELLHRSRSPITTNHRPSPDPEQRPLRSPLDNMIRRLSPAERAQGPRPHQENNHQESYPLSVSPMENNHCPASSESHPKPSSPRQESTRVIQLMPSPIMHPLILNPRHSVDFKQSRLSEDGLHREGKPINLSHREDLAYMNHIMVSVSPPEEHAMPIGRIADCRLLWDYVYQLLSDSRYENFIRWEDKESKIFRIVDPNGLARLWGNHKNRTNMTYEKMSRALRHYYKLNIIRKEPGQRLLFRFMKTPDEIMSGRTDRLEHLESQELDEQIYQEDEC
Procedure, shortened: as §1

AATTTG
binding signal (ERF): 1.28 fold enrichment (6-mer frequency, TF over GST control) | binding signal (ETV3L): 1.3 fold enrichment (6-mer frequency, TF over GST control) | binding signal (ETS2): 1.32 fold enrichment (6-mer frequency, TF over GST control) | binding signal (SPDEF): 1.24 fold enrichment (6-mer frequency, TF over GST control) | binding signal (ETV7): 1.38 fold enrichment (6-mer frequency, TF over GST control) | binding signal (ELF5): 1.33 fold enrichment (6-mer frequency, TF over GST control) | binding signal (ETV3): 1.39 fold enrichment (6-mer frequency, TF over GST control) | binding signal (ETV6): 1.22 fold enrichment (6-mer frequency, TF over GST control)

CTCCCT
binding signal (ERF): 1.72 fold enrichment (6-mer frequency, TF over GST control) | binding signal (ETV3L): 1.54 fold enrichment (6-mer frequency, TF over GST control) | binding signal (ETS2): 1.57 fold enrichment (6-mer frequency, TF over GST control) | binding signal (SPDEF): 1.53 fold enrichment (6-mer frequency, TF over GST control) | binding signal (ETV7): 1.52 fold enrichment (6-mer frequency, TF over GST control) | binding signal (ELF5): 1.41 fold enrichment (6-mer frequency, TF over GST control) | binding signal (ETV3): 1.55 fold enrichment (6-mer frequency, TF over GST control) | binding signal (ETV6): 1.37 fold enrichment (6-mer frequency, TF over GST control)

CACAAC
binding signal (ERF): 1.36 fold enrichment (6-mer frequency, TF over GST control) | binding signal (ETV3L): 1.29 fold enrichment (6-mer frequency, TF over GST control) | binding signal (ETS2): 1.25 fold enrichment (6-mer frequency, TF over GST control) | binding signal (SPDEF): 1.25 fold enrichment (6-mer frequency, TF over GST control) | binding signal (ETV7): 1.13 fold enrichment (6-mer frequency, TF over GST control) | binding signal (ELF5): 1.28 fold enrichment (6-mer frequency, TF over GST control) | binding signal (ETV3): 1.22 fold enrichment (6-mer frequency, TF over GST control) | binding signal (ETV6): 1.24 fold enrichment (6-mer frequency, TF over GST control)

AGCCTC
binding signal (ERF): 1.22 fold enrichment (6-mer frequency, TF over GST control) | binding signal (ETV3L): 1.32 fold enrichment (6-mer frequency, TF over GST control) | binding signal (ETS2): 1.3 fold enrichment (6-mer frequency, TF over GST control) | binding signal (SPDEF): 1.14 fold enrichment (6-mer frequency, TF over GST control) | binding signal (ETV7): 1.31 fold enrichment (6-mer frequency, TF over GST control) | binding signal (ELF5): 1.16 fold enrichment (6-mer frequency, TF over GST control) | binding signal (ETV3): 1.15 fold enrichment (6-mer frequency, TF over GST control) | binding signal (ETV6): 1.18 fold enrichment (6-mer frequency, TF over GST control)

CCGCTA
binding signal (ERF): 1.38 fold enrichment (6-mer frequency, TF over GST control) | binding signal (ETV3L): 1.27 fold enrichment (6-mer frequency, TF over GST control) | binding signal (ETS2): 1.32 fold enrichment (6-mer frequency, TF over GST control) | binding signal (SPDEF): 1.38 fold enrichment (6-mer frequency, TF over GST control) | binding signal (ETV7): 1.36 fold enrichment (6-mer frequency, TF over GST control) | binding signal (ELF5): 1.41 fold enrichment (6-mer frequency, TF over GST control) | binding signal (ETV3): 1.34 fold enrichment (6-mer frequency, TF over GST control) | binding signal (ETV6): 1.4 fold enrichment (6-mer frequency, TF over GST control)

TGCCCG
binding signal (ERF): 1.13 fold enrichment (6-mer frequency, TF over GST control) | binding signal (ETV3L): 1.16 fold enrichment (6-mer frequency, TF over GST control) | binding signal (ETS2): 1.26 fold enrichment (6-mer frequency, TF over GST control) | binding signal (SPDEF): 1.28 fold enrichment (6-mer frequency, TF over GST control) | binding signal (ETV7): 1.34 fold enrichment (6-mer frequency, TF over GST control) | binding signal (ELF5): 1.19 fold enrichment (6-mer frequency, TF over GST control) | binding signal (ETV3): 1.24 fold enrichment (6-mer frequency, TF over GST control) | binding signal (ETV6): 1.19 fold enrichment (6-mer frequency, TF over GST control)

TCTCAA
binding signal (ERF): 1.22 fold enrichment (6-mer frequency, TF over GST control) | binding signal (ETV3L): 1.28 fold enrichment (6-mer frequency, TF over GST control) | binding signal (ETS2): 1.25 fold enrichment (6-mer frequency, TF over GST control) | binding signal (SPDEF): 1.23 fold enrichment (6-mer frequency, TF over GST control) | binding signal (ETV7): 1.17 fold enrichment (6-mer frequency, TF over GST control) | binding signal (ELF5): 1.15 fold enrichment (6-mer frequency, TF over GST control) | binding signal (ETV3): 1.3 fold enrichment (6-mer frequency, TF over GST control) | binding signal (ETV6): 1.27 fold enrichment (6-mer frequency, TF over GST control)
